Active and inactive are the calls of the source. Entries that show only a call come without a potency. The call rests on the fitted dose curve; in most records, active means well fitted curve in the direction sought with a large enough effect in the repeat runs; inconclusive means weak or mixed curves; inactive means flat fitted curve, though single readings scatter.
Experiment: qHTS assay to test for compound auto fluorescence at 460 nm (blue) in HEK293 cells (AID 720678)
Details: blue autofluorescence 405/460 nm; series mostly up to 91.3 µM
Description: National Center for Advancing Translational Sciences [NCATS]
NIH Chemical Genomics Center [NCGC]
U.S. Environmental Protection Agency [EPA]
National Institutes of Environmental Health Sciences [NIEHS]
National Toxicology Program [NTP]
U.S. Food and Drug Administration [FDA]
Compound auto fluorescence often interferes with screening of the compound library against various biological targets and signaling pathways. Some of these compounds may have fluorophoric properties. Such properties may interfere with the assay outputs resulting in false positives and/or negatives. To decrease such complications and ensure the compound activities are relevant in terms of biological response, the Tox21 10K compound library was screened for auto fluorescence.
From the fluorophores used as reporter signals in our screening assays, the auto fluorescence equivalencies of compounds against three fluorophores have been evaluated: Triamterene, Fluorescein and Rose Bengal sodium for blue, green and red fluorescence, respectively. The fluorescence intensities were measured using Excitation/Emission wavelengths at 405/460nm, 485/535nm and 540/590nm for blue, green and red labels, respectively. This assay includes the blue fluorescence data.
Tox21 Assay Protocol Summary:
2,000 HEK293 cells in 5 uL of culture medium containing 10% dialyzed FBS per well were dispensed into black wall/clear bottom 1536-well plates using a Multidrop Combi Dispenser (Thermo Scientific). The assay plates were incubated for 4-5 hr at 37C to allow cell attachment to the well bottom, followed by the transfer of 23 nL compound or DMSO vehicle by a pintool work station (Kalypsys, San Diego, CA). After the assay plates were incubated overnight at 37C and 5% CO2, fluorescence intensities in the assay plates were measured by an Envision (PerkinElmer, Shelton, CT) plate reader using three labels for measuring blue, green and red fluorescence at […] 460, 535 and 590nm respectively.
Potency means the concentration at half of the fitted maximal effect; tags describe the fitted curve by direction and shape or compound fluorescence and quenching.

Question: With `O=C(c1cc(O)c(O)c(O)c1)c1ccc(O)c(O)c1O` as the molecule, how does the Potency read?
Answer: The Potency was “inactive”.

Question: For `Nc1c(S(=O)(=O)O)cc(Br)c2c1C(=O)c1ccccc1C2=O`, which Potency is on record?
Answer: The Potency was “inactive”.

Question: Which Potency does the source give for `CCCCC(CC)C(=O)OCCOCCOCCOC(=O)C(CC)CCCC` (stereo not given) here?
Answer: The Potency was “inactive”.

Question: With `COC(=O)c1ccccc1O` as the molecule, how does the Potency read?
Answer: The Potency was “inactive”.

Question: With `Cc1cc(NS(=O)(=O)c2ccc(N)cc2)no1` as the molecule, how does the Potency read?
Answer: The Potency was “inactive”.

Question: With `C=C1C2CCC(C2)C1(C)C` (stereo not given) as the molecule, how does the Potency read?
Answer: The Potency was “inactive”.

Question: With `NCCc1ccc(O)c(O)c1` as the molecule, how does the Potency read?
Answer: Its Potency is “inactive”.

Question: For `CC1(C)O[C@@H]2C[C@H]3[C@@H]4C[C@H](F)C5=CC(=O)CC[C@]5(C)[C@H]4[C@@H](O)C[C@]3(C)[C@]2(C(=O)CO)O1`, which Potency is on record?
Answer: Its Potency is “inactive”.

Question: Which Potency does the source give for `Nc1nc2ncc(CNc3ccc(C(=O)N[C@@H](CCC(=O)O)C(=O)O)cc3)nc2c(=O)[nH]1` here?
Answer: The Potency was 44.7 µM [fluorescent] (active).

Question: For `Cc1cc(O)cc(C)c1Cl`, which Potency is on record?
Answer: The Potency was “inactive”.

Question: Which Potency does the source give for `O=[N+]([O-])c1cccc(Cl)c1` here?
Answer: The Potency was “inactive”.

Question: For `O=C1O[C@H](CO)[C@@H](O)[C@H](O)[C@H]1O`, which Potency is on record?
Answer: The Potency was “inactive”.

Question: With `NCc1cccc(CN)c1` as the molecule, how does the Potency read?
Answer: Its Potency is “inactive”.

Question: Which Potency does the source give for `CC(C)(CO)COC(=O)C(C)(C)CO` here?
Answer: Its Potency is “inactive”.

Question: Which Potency does the source give for `OC[C@@H](O)[C@@H](O)[C@H](O)[C@@H](O)CO` here?
Answer: Its Potency is “inactive”.

Question: For `CCCCCCCCCCCCOCC1CO1` (stereo not given), which Potency is on record?
Answer: The Potency was “inactive”.

Question: For `O=[N+]([O-])c1cc(N(CCO)CCO)ccc1NCCO`, which Potency is on record?
Answer: The Potency was “inactive”.

Question: With `CCCCC(CC)COC(=O)/C=C\C(=O)OCC(CC)CCCC` (stereo not given) as the molecule, how does the Potency read?
Answer: Its Potency is “inactive”.

Question: For `c1ccc2[nH]cnc2c1`, which Potency is on record?
Answer: The Potency was “inactive”.

Question: With `O=S(=O)(O)CCS` as the molecule, how does the Potency read?
Answer: Its Potency is “inactive”.

Question: For `Cc1cc(Cc2ccc(N)c(C)c2)ccc1N`, which Potency is on record?
Answer: Its Potency is “inactive”.

Question: With `COC(=O)c1ccc(C(=O)OC)cc1` as the molecule, how does the Potency read?
Answer: Its Potency is “inactive”.

Question: Which Potency does the source give for `O=C(Cl)c1c(Cl)c(Cl)c(C(=O)Cl)c(Cl)c1Cl` here?
Answer: The Potency was “inactive”.

Question: With `C/C=C(C)/C=C/C=C(C)C` as the molecule, how does the Potency read?
Answer: The Potency was “inactive”.

Question: With `CCCCCC/C=C/CCCCCCCC(=O)O` as the molecule, how does the Potency read?
Answer: Its Potency is “inactive”.

Question: For `S=c1nc[nH]c2nc[nH]c12`, which Potency is on record?
Answer: Its Potency is “inactive”.

Question: Which Potency does the source give for `CCC(=O)O` here?
Answer: The Potency was “inactive”.

Question: Which Potency does the source give for `CCCCCCCCC` here?
Answer: Its Potency is “inactive”.

Question: For `C=C(C)C(=O)OCCCCCC`, which Potency is on record?
Answer: Its Potency is “inactive”.

Question: Which Potency does the source give for `OC1CCCC1` here?
Answer: The Potency was “inactive”.

Question: With `OCC1CCCO1` (stereo not given) as the molecule, how does the Potency read?
Answer: Its Potency is “inactive”.

Question: With `CC(C)(C)C(=O)C1C(=O)c2ccccc2C1=O` as the molecule, how does the Potency read?
Answer: The Potency was “inactive”.

Question: For `CC[Si](OC(C)=O)(OC(C)=O)OC(C)=O`, which Potency is on record?
Answer: The Potency was “inactive”.

Question: With `CC1=C(CC(=O)O)c2cc(F)ccc2/C1=C\c1ccc(S(C)=O)cc1` (stereo not given) as the molecule, how does the Potency read?
Answer: The Potency was “inactive”.

Question: Which Potency does the source give for `CC1=C(/C=C/C(C)=C/C=C/C(C)=C/CO)C(C)(C)CCC1` here?
Answer: The Potency was “inactive”.

Question: With `Oc1ccc2ccccc2c1` as the molecule, how does the Potency read?
Answer: Its Potency is “inactive”.

Question: With `CC1=CC[C@H]2C[C@@H]1C2(C)C` as the molecule, how does the Potency read?
Answer: Its Potency is “inactive”.

Question: For `ClC1=C(Cl)C(Cl)(Cl)C(Cl)=C1Cl`, which Potency is on record?
Answer: Its Potency is “inactive”.

Question: Which Potency does the source give for `O=S(=O)(O)c1cc(S(=O)(=O)O)c2c(N=Nc3ccccc3)c(O)ccc2c1` here?
Answer: The Potency was “inactive”.

Question: With `O=C(O)c1ccc([N+](=O)[O-])cc1` as the molecule, how does the Potency read?
Answer: Its Potency is “inactive”.

From PubChem BioAssay (Tox21)
